# In the supplement of paper PMC6555819:
# Test system: PPARg:RXRa DBDmut IVT, anti-RXR (DBD mutation: RXRa K156A/R161A, NR concentration 270 nM, RXRa partner concentration 90 nM)
# Assay: PBM binding z-score (relative to random genomic background probes); higher = stronger binding; sequences stand for … in GC…GCGATTGACAGCGTAGAATGAAGG
# Summary of the method: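 Binding z-scores take random background probes as their reference. They come from custom Agilent 4×180K protein-binding microarrays incubated 1 h with ligand-free nuclear receptor dimers, with antibodies against each partner (one per run) detecting binding. Scanned fluorescence was regression-normalized.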
row,Sequence,PBM binding z-score
1,TCTTGTAGATCAAACAGGTTAAGAAAGCCTGAGT,1.7
2,GCTAGTTGGTCAGTATAAGGTCACACACCGGTCG,1.28
3,ATCTCTAGGTAACAAGTTCAGAGAAAGAGAGGAC,2.92
4,TCTATTAGTTGTAGGGCAACCGACGAGTCCGTTT,3.04
5,AGAATGAAGTTATACGTAGATCAGGGAAGAAAGT,-0.998
6,TAGCCTAGGTCATTAGGCCAGTATAGTACGCATC,2.12
7,CCTTACGGGTCTCGAGGTTATAGCACGACGAGCG,-0.507
8,ATACCAAGGTGATCGTAAGGTCGTTGATACTAAC,0.558
9,TTACCAAGGTGCAAGGTCGTTGATGCACGCCTTG,-0.0401
10,TCTTATAGGTAAACAGGTGAAAGTCCGTAAGTTA,4.87
11,ATACCAAGGTGATCGTGAGGTCCTTGATACTAAC,0.257
12,TCATATAGGTAAAGGTGATAGTCGAACGATATGA,3.45
13,AGACAAAGTTCACTAGGTAACGTAAGATTCAGCT,2.37
14,GATGCTAGGTCAGGTTGGTCAGCTAACGGGTACG,1.91
15,CCTTACTGGTCACGAGGTTATAGCACGACGAGCG,1.37
16,TCTTGTAGATCAGCAAGTTAAGAAAGCTGGCCAA,1.5
17,TCATATAGGGAAATGCTAGGTGAAAGTCCGATCT,2.89
18,GCAAATAGGTAATACAAGGTGAAAGTCCGATTGT,3.46
19,GCTTACGGGTCAACGGTTATAGCATGAATAGAAT,4.03
20,GCGACTGGGGCATCAGCAGATTACCATAACTTAA,4

row,Sequence,PBM binding z-score
1,GCGACTGCGGCAAAGCAGGTTACCATAAGGTTGG,-0.386
2,GCGACTGGGGCATTAGCAGGTTACCATAACTTAA,3.92
3,ATCGCTAGGTAAAGATAGTTCAGTGAATGCAAAT,-0.327
4,TAGCCTAGGTCAGATCGGGCCAATATACGCTATA,0.525
5,CCTACCGGGCCACGAAAGGTCATTGATTCAGTGA,0.938
6,CCTTACGGGTCACTGACAGGTTATAGAATTTGGA,3.42
7,CCTTACGGGTCACTGACAGATTATAGCATTTGGA,3.42
8,TCCCGGAGGACACGAAAGGTCAGAGCTCGACATC,1.58
9,TCTCAGAGGACACGAAAGGTCAGAGCTCGACATC,1.77
10,CGTCCGAGGTCAGCAGGTCAGTGAAAGCGACGTG,3.37
11,AGAATGAGGATATTAAGATCAGGGAATTGCGGTC,-0.168
12,CCTAGCAGCCCAGGGTCACTCAAGCATTTCGCTT,-0.614
13,GCTGCTAGGTCAACTGTTGGTCAGCTAAAGCTCG,5.26
14,ACTGGCAGGCCAAGGGTCACTCAAGATTAGTCCG,-0.446
15,CCTCGGAGGACAGAAGGTCGGAGCTGTCCGCTTT,-0.473
16,TAGCCTAGGTCAGGCGGGCCAGTATAGTGTCGGC,0.604
17,AGAATGAGGTTAAGCTCAGGGAAACAGAATACAT,3.66
18,CTTCAAAGTTCAACTAAGGTAACGTAAAGCACGC,0.299
19,TTACCAAGGTGAAGGTCTTTGATCCCTCTGTAGA,1.88
20,ATCTCTAGGTAAATTTCAGTGAAAGATCGATAGA,1.2
